Data from PubChem BioAssay (NCATS).
Records with an inconclusive call do not appear. More than one record can exist for a structure, and the calls need not agree. Calls of active or inactive are those of the source. Unless noted, the call rests on the fitted dose curve; in most records, active means well fitted curve in the direction sought with a large enough effect; inconclusive means small, poorly fitted or top-dose-only effect, or another doubt; inactive means no such curve, though single readings can be large; an effect the other way counts as inactive or inconclusive.

How the values were obtained:
[1] = biological target: Protein phosphatase 1D (Homo sapiens) (UniProt O15297); experiment: RapidFire Mass Spectrometry qHTS Assay for Modulators of WT P53-Induced Phosphatase 1 (WIP1) (AID 1347424);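 further: amount of dephosphorylated VEPPL-S-QETFS peptide product formed by WIP1; series mostly up to about 63 µM; plate controls were DMSO wells for no effect and GSK830371 inhibitor control at 10 µM for full effect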
Protein phosphatase 1D (Homo sapiens), sequence (O15297 whole entry, looked up): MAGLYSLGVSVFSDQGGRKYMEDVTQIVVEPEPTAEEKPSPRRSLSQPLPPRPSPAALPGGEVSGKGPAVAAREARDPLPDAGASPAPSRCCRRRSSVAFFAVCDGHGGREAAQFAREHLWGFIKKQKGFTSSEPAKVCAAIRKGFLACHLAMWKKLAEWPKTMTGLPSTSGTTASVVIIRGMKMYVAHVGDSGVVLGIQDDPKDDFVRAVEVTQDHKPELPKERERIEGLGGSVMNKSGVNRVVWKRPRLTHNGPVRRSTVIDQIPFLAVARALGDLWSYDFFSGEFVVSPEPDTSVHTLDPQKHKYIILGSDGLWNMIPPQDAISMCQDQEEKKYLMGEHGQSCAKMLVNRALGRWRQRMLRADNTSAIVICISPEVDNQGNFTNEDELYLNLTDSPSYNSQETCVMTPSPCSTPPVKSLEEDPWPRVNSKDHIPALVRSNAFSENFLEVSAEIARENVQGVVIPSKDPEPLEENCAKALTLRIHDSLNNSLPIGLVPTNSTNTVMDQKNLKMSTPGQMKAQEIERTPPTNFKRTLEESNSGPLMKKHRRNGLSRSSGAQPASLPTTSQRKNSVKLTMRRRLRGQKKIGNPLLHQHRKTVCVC
How it was run: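 WIP1 (10 nM final) was preincubated 1 h at room temperature with compounds in Tris-HCl pH 7.5, 30 mM MgCl2, TCEP, EGTA, BSA; 2 uM VEPPL-pS-QETFS phosphopeptide was added for 5 min, quenched with formic acid, and dephosphorylated product quantified by RapidFire MS.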

[2] = biological target: Protein phosphatase 1D (Homo sapiens) (UniProt O15297); experiment: Rhodamine-PBP qHTS Assay for Modulators of WT P53-Induced Phosphatase 1 (WIP1) (AID 1347425); further: % of control where 0% means no effect
How it was run: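 Steps: enzyme with Rh-PBP sensor and compounds, room-temperature incubation of 1 hr, baseline read, addition of VEPPL-pS-QETFS (10 uM final), kinetic fluorescence reads at 525/598 nm. Activity equals final minus baseline signal.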

[3] = Primary qHTS for inhibitors of La Crosse Virus (LACV) - induced cell death in SH-SY5Y cells (AID 1508616);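 further: top concentration of the series differs between compounds; 0% = infected DMSO wells and 100% = uninfected DMSO wells; higher means more rescue of cells from virus-induced death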
How it was run: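 Protection against LACV-induced cell death is scored in SH-SY5Y cells exposed to compounds and virus (0.01 MOI) for 6 days. Data normalized to virus-infected DMSO wells and virus-free DMSO wells.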

[4] = biological target: Calcium and integrin-binding protein 1 (Homo sapiens) (UniProt Q99828); experiment: Primary qHTS for Identification of Calcium Integrin Binding Protein 1 (CIB1) Competitor (AID 1508620);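 further: GST tagged CIB1 binding a fluorescein labelled alphaIIb integrin peptide tracer; top concentration of the series differs between compounds; on the % scale 0 is the no-effect control and ±100 the full control effect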
Calcium and integrin-binding protein 1 (Homo sapiens), sequence (Q99828 whole entry, looked up): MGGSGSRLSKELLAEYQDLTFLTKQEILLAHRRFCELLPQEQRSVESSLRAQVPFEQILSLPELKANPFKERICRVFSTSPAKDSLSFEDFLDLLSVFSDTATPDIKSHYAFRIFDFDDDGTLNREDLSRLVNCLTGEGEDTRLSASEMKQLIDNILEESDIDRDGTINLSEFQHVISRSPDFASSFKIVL
How it was run: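 Fluorescence polarization competition: CIB1-GST (1 uM final) preincubated with compound 15 min at room temperature, then FITC-labeled alphaIIb peptide (100 nM final) added for another 15 min. Polarization read at Ex 480/Em 540.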

[5] = Primary qHTS for small molecule stabilizers of the endoplasmic reticulum resident proteome: Secreted ER Calcium Modulated Protein (SERCaMP) assay (AID 1508630); further: on the % scale 0 is the no-effect control and ±100 the full control effect
How it was run: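 GLuc-SERCaMP-expressing SH-SY5Y cells, pretreated 16 h with compound, are challenged with thapsigargin to empty ER calcium stores; after 4 h, coelenterazine is added directly to the medium and luminescence is imaged.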

[6] = A High-Content qHTS Against Drug Library for the Identification of Small Molecules that Inhibit DYT1 Early Onset Primary Dystonia-Associated Cell Pathology (AID 1645839; calls by dose curve; further: potency means the concentration at half of the fitted maximal effect)
How it was run: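 Readout: %pathology, the punctate EGFP-TorsinA distribution from imaging, as the primary channel and cell count as the toxicity counterscreen. HEK293 Flp-In cells expressing delE TorsinA were induced with tetracycline and treated with compound for 48 h.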

[7] = biological target: Cytochrome P450 2D6 (Homo sapiens) (UniProt P10635); experiment: Cytochrome P450 family 2 subfamily D member 6 (CYP2D6) small molecule antagonists: luciferase biochemical (cell-free) qHTS assay (AID 1645840; active means well fitted curve in the direction sought with a large enough effect in the repeat runs; an effect the other way counts as inactive or inconclusive; further: nearly all actives have a fitted effect of over 55% in size; further: potency means the concentration at half of the fitted maximal effect)
Cytochrome P450 2D6 (Homo sapiens), sequence (P10635 whole entry, looked up): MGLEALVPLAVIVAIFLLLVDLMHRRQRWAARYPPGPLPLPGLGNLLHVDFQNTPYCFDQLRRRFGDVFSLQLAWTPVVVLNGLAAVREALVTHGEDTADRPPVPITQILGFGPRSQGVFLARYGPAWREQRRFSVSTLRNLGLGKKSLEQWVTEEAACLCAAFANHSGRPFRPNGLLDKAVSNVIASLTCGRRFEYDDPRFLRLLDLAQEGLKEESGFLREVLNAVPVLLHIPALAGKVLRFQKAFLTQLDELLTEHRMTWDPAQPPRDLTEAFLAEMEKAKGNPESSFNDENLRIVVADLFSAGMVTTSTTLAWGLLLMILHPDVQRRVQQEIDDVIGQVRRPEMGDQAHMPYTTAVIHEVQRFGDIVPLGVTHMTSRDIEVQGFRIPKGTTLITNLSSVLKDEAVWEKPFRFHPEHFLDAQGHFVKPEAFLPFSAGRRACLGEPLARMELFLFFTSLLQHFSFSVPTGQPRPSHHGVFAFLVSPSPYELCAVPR
How it was run: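 P450-Glo luminescent screen: recombinant CYP2D6 enzyme–proluciferin substrate mix preincubated with compound 10 min at room temperature, then NADPH regeneration added for 1 h at room temperature. Detection reagent added for 20 min; luciferin light read as relative luminescence units.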

[8] = biological target: Cytochrome P450 2C9 (Homo sapiens) (UniProt P11712); experiment: Cytochrome P450 family 2 subfamily C member 9 (CYP2C9) small molecule antagonists: luciferase biochemical (cell-free) qHTS assay (AID 1645842; active means well fitted curve in the direction sought with a large enough effect in the repeat runs; an effect the other way counts as inactive or inconclusive; further: nearly all actives have a fitted effect of over 55% in size; further: potency means the concentration at half of the fitted maximal effect)
Cytochrome P450 2C9 (Homo sapiens), sequence (P11712 whole entry, looked up): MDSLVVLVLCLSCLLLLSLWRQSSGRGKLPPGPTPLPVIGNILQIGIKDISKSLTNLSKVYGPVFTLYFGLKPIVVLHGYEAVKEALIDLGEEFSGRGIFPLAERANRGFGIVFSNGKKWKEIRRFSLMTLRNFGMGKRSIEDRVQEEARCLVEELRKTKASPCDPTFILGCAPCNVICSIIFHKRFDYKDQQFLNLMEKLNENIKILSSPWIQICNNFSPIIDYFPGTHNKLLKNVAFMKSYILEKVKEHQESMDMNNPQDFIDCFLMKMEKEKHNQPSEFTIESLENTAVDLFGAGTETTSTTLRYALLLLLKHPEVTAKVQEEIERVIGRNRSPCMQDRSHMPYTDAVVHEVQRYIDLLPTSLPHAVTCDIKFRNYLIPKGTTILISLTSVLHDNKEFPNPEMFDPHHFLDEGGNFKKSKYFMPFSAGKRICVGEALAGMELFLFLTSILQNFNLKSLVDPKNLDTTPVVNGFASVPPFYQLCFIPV
How it was run: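 Luminescence, after 20 min with luciferin detection reagent, reflected CYP2C9 turnover during a 1 h NADPH-driven reaction at 37C. Enzyme-substrate mix contained 0.4% bovine serum albumin and was preincubated with compound 10 min at room temperature.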

[9] = biological target: N-terminal Xaa-Pro-Lys N-methyltransferase 1 (Homo sapiens) (UniProt Q9BV86); experiment: Confirmatory qHTS for Inhibitors of N-terminal methyltransferase 1 (NTMT1): MTaseGlo Assay (AID 1645874); further: potency means the concentration at half of the fitted maximal effect; nearly all actives have a fitted effect of over 65% in size
N-terminal Xaa-Pro-Lys N-methyltransferase 1 (Homo sapiens), sequence (Q9BV86 whole entry, looked up): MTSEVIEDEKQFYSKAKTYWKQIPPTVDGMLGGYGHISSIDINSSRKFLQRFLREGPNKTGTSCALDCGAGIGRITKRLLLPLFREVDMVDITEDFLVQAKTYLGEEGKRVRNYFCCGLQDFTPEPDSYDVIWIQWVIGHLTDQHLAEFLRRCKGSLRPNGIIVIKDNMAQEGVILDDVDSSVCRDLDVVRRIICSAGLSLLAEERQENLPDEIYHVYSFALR
How it was run: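 Compounds are incubated with 125 nM NTMT1 and 100 uM SAM for 15 min before the SPKRIA peptide (1 uM) starts a 30 min room-temperature methylation. SAH is measured by coupled luciferase luminescence and curves fitted to a Hill equation.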

[10] = Confirmatory qHTS for small molecule stabilizers of the endoplasmic reticulum resident proteome: Secreted ER Calcium Modulated Protein (SERCaMP) assay (AID 1508628); further: potency means the concentration at half of the fitted maximal effect; nearly all actives have a fitted effect of over 40% in size
How it was run: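 SH-SY5Y cells stably expressing GLuc-SERCaMP, treated 16 h with compound (primary 1.53, 7.67, 38.3 uM; confirmation 11 concentrations, up to 76.6 uM), then 100 nM thapsigargin for 4 h. Secreted Gaussia luciferase in medium read by coelenterazine luminescence.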

[11] = Cell Viability qHTS for small molecule stabilizers of the endoplasmic reticulum resident proteome (AID 1508629); conditions: cell viability counter-screen, 100 nM thapsigargin for final 4 h;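 further: human SH-SY5Y neuroblastoma cells carrying the GLuc-SERCaMP reporter; compound exposure about 46 h in total before the viability read; on the % scale 0 is the no-effect control and ±100 the full control effect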
[12] = Counterscreen qHTS for small molecule stabilizers of the endoplasmic reticulum resident proteome: GLuc-NoTag assay (AID 1508627);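 further: SH-SY5Y cells given compound then 100 nM thapsigargin to empty ER calcium; series mostly up to about 76 µM; 0% = thapsigargin alone and -100% = DMSO vehicle control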
How it was run: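 SH-SY5Y cells stably expressing constitutively secreted GLuc (no SERCaMP tag) were pre-incubated 5 h, treated with compound for 19 h, then 100 nM thapsigargin for 4 h at 37C; medium GLuc read by coelenterazine luminescence.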

Cc1c(C)n(Cc2ccccc2)c2ccc(C(=O)OCCN(C)C)cc12
inactive: Potency [1] | outcome [2] | Potency [3] | Potency [4] | Potency [5]
active: Potency [6] 11.2 µM | Potency [7] 13.8 µM | Potency [8] 12.3 µM | Potency [9] 5.78 µM

Cc1cc2c(cc1CC(=O)c1sccc1S(=O)(=O)Nc1onc(C)c1Cl)OCO2
active: Potency [8] 3.09 µM
4.36 µM (active) and inactive: Potency [7]
inactive: Potency [1] | outcome [2] | Potency [3] | Potency [4] | Potency [5] | Potency [6]

NC(=O)c1cc[n+](CC2=C(C(=O)[O-])N3C(=O)[C@@H](NC(=O)Cc4cccs4)[C@H]3SC2)cc1
inactive: Potency [1] | outcome [2] | Potency [3] | Potency [4] | Potency [6] | Potency [7] | Potency [8]

CC(C)NC[C@@H](O)COc1cccc2ccccc12
inactive: Potency [1] | outcome [2] | Potency [3] | Potency [4] | Potency [5] | Potency [8]

CCOc1ccc(Cc2nccc3cc(OCC)c(OCC)cc23)cc1OCC
inactive: Potency [1] | outcome [2] | Potency [3] | Potency [4] | Potency [5]
active: Potency [7] 13.8 µM | Potency [8] 1.74 µM

O=C1OC(c2ccc(O)cc2)(c2ccc(O)cc2)c2ccccc21
inactive: Potency [1] | outcome [2] | Potency [4]

CCN1CCC[C@H]1CNC(=O)c1c(OC)ccc(Br)c1OC
inactive: Potency [1] | outcome [2] | Potency [3] | Potency [4] | Potency [5] | Potency [6] | Potency [8]

Cc1c(N(C)CS(=O)(=O)O)c(=O)n(-c2ccccc2)n1C
inactive: Potency [1] | outcome [2] | Potency [3] | Potency [4] | Potency [5] | Potency [7] | Potency [8]

CC(C)(C)NC(=O)[C@@H]1CN(Cc2cccnc2)CCN1C[C@@H](O)C[C@@H](Cc1ccccc1)C(=O)N[C@H]1c2ccccc2C[C@H]1O
inactive: Potency [1] | outcome [2] | Potency [3] | Potency [4] | Potency [5] | Potency [6] | Potency [8]

CCOC(=O)/C=C(C)/C=C/C=C(C)/C=C/c1c(C)cc(OC)c(C)c1C
active: Potency [8] 7.76 µM
inactive: Potency [1] | outcome [2] | Potency [3] | Potency [4] | Potency [5]

CCCCc1nc(Cl)c(CO)n1Cc1ccc(-c2ccccc2-c2nn[nH]n2)cc1
active: Potency [8] 2.68 µM
inactive: Potency [1] | outcome [2] | Potency [3] | Potency [4] | Potency [5] | Potency [6] | Potency [7]

O=c1[nH]c(=O)n([C@H]2C[C@H](O)[C@@H](CO)O2)cc1C(F)(F)F
inactive: Potency [1] | outcome [2] | Potency [3] | Potency [4] | Potency [7] | Potency [8]

CCCCN1CCCC1C(=O)Nc1c(C)cc(C)cc1C (centres undefined)
inactive: Potency [1] | outcome [2] | Potency [3] | Potency [4] | Potency [5] | Potency [6] | Potency [8]
active: Potency [7] 3.89 µM

COc1cc2c(cc1OC)C(C(C(=O)N(CCc1ccc(OC)c(OC)c1OC)CCc1ccc(OC)c(OC)c1OC)c1ccccc1)=NCC2 (centres undefined)
active: Potency [7] 12.3 µM | Potency [8] 4.36 µM
inactive: Potency [1] | outcome [2] | Potency [3] | Potency [4]

C[C@]12CC[C@H]3[C@@H](CCC4=CC(=O)CC[C@@]43C)[C@@H]1CC[C@@H]2C(=O)CO
inactive: Potency [1] | outcome [2] | Potency [3] | Potency [4] | Potency [5] | Potency [6] | Potency [7] | Potency [8]

CCC(C(=O)OCCN(CC)CC)c1ccccc1 (centres undefined)
active: Potency [7] 3.09 µM
inactive: Potency [1] | outcome [2] | Potency [3] | Potency [4] | Potency [5] | Potency [6] | Potency [8]

NC(=NCCCCCCN=C(N)/N=C(\N)Nc1ccc(Cl)cc1)/N=C(\N)Nc1ccc(Cl)cc1
active: Potency [7] 2.45 µM | Potency [8] 24.5 µM
inactive: Potency [1] | outcome [2] | Potency [4] | Potency [5]

Cc1ccccc1C(=O)Nc1ccc(C(=O)N2CCCC(N(C)C)c3ccccc32)cc1 (centres undefined)
inactive: Potency [1] | Potency [4] | Potency [5] | Potency [7] | Potency [8]

C[C@H]1C[C@H]2[C@@H]3CCC4=CC(=O)C=C[C@]4(C)[C@@]3(Cl)[C@@H](O)C[C@]2(C)[C@@]1(O)C(=O)CO
inactive: Potency [1] | Potency [3] | Potency [4] | Potency [5]
active: Potency [7] 15.5 µM | Potency [8] 17.4 µM

CC(C)(C)CC(C)(C)c1ccc(OCCOCC[N+](C)(C)Cc2ccccc2)cc1
inactive: outcome [2] | Potency [3] | Potency [5]

CC(=O)Oc1ccc2c(c1)CC[C@@H]1[C@@H]2CC[C@]2(C)[C@@H](O)CC[C@@H]12
inactive: outcome [2] | Potency [3] | Potency [4] | Potency [5] | Potency [6] | Potency [8]

CC1=C(C(=O)OC(C)C)C(c2cccc([N+](=O)[O-])c2)C(C(=O)OC2CN(C(c3ccccc3)c3ccccc3)C2)=C(N)N1 (centres undefined)
active: Potency [10] 28.2 µM | Potency [7] 9.77 µM | Potency [8] 1.95 µM
inactive: outcome [2] | Potency [3] | Potency [4] | max response [11] -0.744%

O=C(Nc1ccc(Oc2ccc(Cl)cc2)c(Cl)c1)c1cc(I)cc(I)c1O
inactive: Potency [1] | outcome [12] | Potency [8]
active: Potency [7] 19.5 µM

C=C(CC)C(=O)c1ccc(OCC(=O)O)c(Cl)c1Cl
inactive: Potency [1] | outcome [2] | Potency [5] | Potency [7]
active: Potency [8] 3.89 µM

OC(CCN1CCCCC1)(c1ccccc1)c1ccccc1
active: Potency [7] 0.617 µM
inactive: Potency [1] | outcome [2] | Potency [4] | Potency [6] | Potency [8]
